HP1b chromo inh: blocks HP1-beta chromodomain binding to methylated histone tails | AlphaScreen HP1-beta / biotin-H3K9me3 peptide binding | Potency, µM (top dose mostly 114 µM), actives largely listed as inhibitors | actives 0.56% (n = 390,000) | AID 540317; further: nearly all actives have a fitted effect of over 70% in size
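AlphaScreen: HP1-beta (50 nM) preformed 30 min with biotin-H3(1-18)K9me3 peptide (50 nM) in PBS pH 7.4, 0.01% Tween-20. Compound added for 30 min at RT, then streptavidin donor/nickel chelate acceptor beads (10 ug/mL) for 30 min.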
L3MBTL1 block: inhibitors of human L3MBTL1 | Potency, µM (titrated, usually from 57.1 µM), usual class: inhibitors | actives 0.66% (n = 230,000) | AlphaScreen L3MBTL1–H3K9me1 peptide binding; further: nearly all actives have a fitted effect of over 60% in size
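L3MBTL1 (50 nM) pre-complexed 30 min with biotinylated H3(1-15)K9me1 peptide (75 nM), then compounds added for 30 min at room temperature; AlphaScreen streptavidin donor/nickel chelate acceptor beads (10 ug/mL final) read after 30 min dark incubation.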
G9a inh: G9a (human) methyltransferase inhibition. G9a H3K9 monomethylation, AlphaScreen, 2 h. Potency, µM (series often up to 102 µM), actives largely listed as inhibitors. actives 8.8% (n = 350,000). AID 504332; further: nearly all actives have a fitted effect of over 75% in size
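Quantitative HTS format: methyltransferase activity on a biotin-tagged H3K9 peptide is measured by AlphaScreen, using a rabbit anti-monomethyl-H3K9 antibody with streptavidin donor and anti-IgG acceptor beads. Final levels are 20 nM enzyme, 500 nM peptide, 20 uM SAM; 2 h RT.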
GLS inh: glutaminase GLS (human) inhibition; actives 0.21% (n = 410,000); O94925; GLS enzymatic activity, qHTS titration; Potency, µM (series often up to 45.5 µM), usual class: inhibitors
Target sequence (O94925 whole entry, looked up): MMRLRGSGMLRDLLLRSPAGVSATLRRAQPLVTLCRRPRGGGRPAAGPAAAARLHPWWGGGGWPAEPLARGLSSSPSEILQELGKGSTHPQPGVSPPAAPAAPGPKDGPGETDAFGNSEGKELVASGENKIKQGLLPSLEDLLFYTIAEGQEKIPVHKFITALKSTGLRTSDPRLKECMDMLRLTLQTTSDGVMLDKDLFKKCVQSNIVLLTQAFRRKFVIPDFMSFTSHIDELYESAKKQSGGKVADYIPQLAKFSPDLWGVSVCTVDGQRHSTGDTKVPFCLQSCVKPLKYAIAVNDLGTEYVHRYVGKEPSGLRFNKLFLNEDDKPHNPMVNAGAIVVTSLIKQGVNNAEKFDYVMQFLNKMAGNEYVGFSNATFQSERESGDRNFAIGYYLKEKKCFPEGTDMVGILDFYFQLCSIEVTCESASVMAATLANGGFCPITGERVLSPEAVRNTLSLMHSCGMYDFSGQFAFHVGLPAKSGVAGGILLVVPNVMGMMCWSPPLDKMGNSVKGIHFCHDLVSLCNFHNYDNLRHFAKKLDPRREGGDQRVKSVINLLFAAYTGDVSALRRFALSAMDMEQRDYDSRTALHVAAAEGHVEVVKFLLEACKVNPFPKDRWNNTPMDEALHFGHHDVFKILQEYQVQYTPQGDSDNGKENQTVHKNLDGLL
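Read-out is an Amplex red fluorescence increase coupled through glutamate oxidase and HRP, measured before and after 30 min room-temperature incubation. hKGA is in 45 mM KH2PO4 (pH 8.2) with 0.02% Tween-20; glutamine added as 1mM solution.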
JMJD2A Tudor inh: inhibitors of human JMJD2A Tudor domain | O75164 | AlphaScreen JMJD2A-Tudor / H3K4me3 peptide binding | actives 4.4% (n = 390,000) | AID 504339 | Potency, µM (series often up to 114 µM), actives largely listed as inhibitors; further: nearly all actives have a fitted effect of over 50% in size
BAZ2B block: blocks human BAZ2B. Potency, µM (titrated, usually from 114 µM), most hits filed as inhibitors. Q9UIF8. AlphaScreen BAZ2B-H3K14Ac peptide displacement. actives 4.4% (n = 360,000); further: nearly all actives have a fitted effect of over 60% in size
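Inhibition is scored as reduced AlphaScreen emission. The BAZ2B/b-H3(5-23)K14Ac complex (50 nM each) in PBS pH 7.4, 0.01% Tween-20 meets compound (up to 110 uM) for 30 min at RT before bead addition.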
Large screens that a line does not name were inactive. Hits are enriched below; roughly 10% of the tested compounds scored in any of these assays. The call rests on the fitted dose curve; in most records, active means well fitted curve in the direction sought with a large enough effect; inconclusive means small, poorly fitted or top-dose-only effect, or another doubt; inactive means no such curve, though single readings can be large; an effect the other way counts as inactive or inconclusive.

CN(C)[C@@H]1CCC[C@@H]1OC(=O)C(c1ccccc1)c1ccccc1	HP1b chromo inh inconclusive, G9a inh 13µM, JMJD2A Tudor inh 1.1µM, BAZ2B block 35µM
COC(=O)c1cc2sccc2n1CC(=O)Nc1ccc(C)cc1C	none (no result: L3MBTL1 block)
CC(=O)Nc1nc(C)c(-c2csc(Nc3cccc(C(C)=O)c3)n2)s1	G9a inh 40µM (no result: L3MBTL1 block)
CCOc1ccccc1NS(=O)(=O)N(C)C	none (no result: L3MBTL1 block)
COc1ccc(N2CCN(C(=O)c3sc4nc(-c5ccc(F)cc5)cn4c3C)CC2)cc1	G9a inh inconclusive
CSc1ccccc1NC(=O)c1cnc2n(c1=O)CCS2	G9a inh inconclusive
CCn1c(SCC(=O)Nc2ccc(N(C)C)cc2)nnc1-c1cccc(C)c1	G9a inh 7.1µM, JMJD2A Tudor inh inconclusive, BAZ2B block inconclusive
CCn1cc(C(=O)NCCc2ccc(OC)c(OC)c2)c(=O)c2cc(S(=O)(=O)N3CCc4ccccc4C3)ccc21	G9a inh inconclusive (no result: L3MBTL1 block, BAZ2B block)
C=CCn1c(SCC(=O)c2c(C)[nH]c3ccccc23)nnc1-c1ccncc1	G9a inh 50µM
Cc1ccc(C)n1-n1cnc2sc(-c3ccccc3)cc2c1=O	none
COc1cc2cc3c(N)c(C(=O)NCc4ccco4)sc3nc2cc1OC	G9a inh 28µM
CS(=O)(=O)c1nc(-c2ccccc2)c(-c2ccccc2)[nH]1	G9a inh 44.7µM, BAZ2B block inconclusive
COC(=O)/C=C/S(=O)(=O)c1ccc(NC(C)=O)cc1	G9a inh 8.9µM (no result: GLS inh, BAZ2B block)
CC(C)NC(=O)c1ccc(Cn2c(SCC(N)=O)nc3ccccc3c2=O)cc1	none (no result: L3MBTL1 block)
Cn1c(C(=O)NCc2ccco2)cc2c(=O)[nH]c3ccccc3c21	JMJD2A Tudor inh 100µM
CC(=O)c1c(C)nn(CCC(=O)O)c1C	HP1b chromo inh inconclusive, GLS inh inconclusive, JMJD2A Tudor inh 39.8µM
COc1ccccc1/C=C\C(=O)NCC(=O)N/N=C(/C)c1cccc([N+](=O)[O-])c1	G9a inh 79.4µM (no result: L3MBTL1 block)
Cc1c(Br)c([N+](=O)[O-])nn1CC(=O)Nc1ccc(Cc2ccncc2)cc1	G9a inh 45µM, BAZ2B block inconclusive
CCOC(=O)c1[nH]c2ccc(OC)cc2c1NC(=O)C(C)N1CCSCC1 (stereo unspecified)	G9a inh inconclusive (no result: HP1b chromo inh, GLS inh, JMJD2A Tudor inh, BAZ2B block)
COc1ccc(C2C(C(=O)c3ccco3)=C(O)C(=O)N2CCOCCO)cc1OC (stereo unspecified)	G9a inh inconclusive, JMJD2A Tudor inh inconclusive, BAZ2B block inconclusive
Cc1cccc(C2Nc3cccc4cccc(c34)N2)c1	HP1b chromo inh inconclusive, G9a inh 35µM, JMJD2A Tudor inh inconclusive, BAZ2B block inconclusive (no result: L3MBTL1 block)
CC1(C)C=C2C(=NN(c3ccccc3)C(N)=C2C#N)CO1	G9a inh 6.3µM
O=C(COC(=O)c1cc(Br)ccc1O)NNC(=O)c1ccc([N+](=O)[O-])cc1	G9a inh 45µM
O=C(CC1SC(=Nc2ccccc2)N(CCCO)C1=O)Nc1ccc(Cl)cc1 (stereo unspecified)	none
CN(C)C(N)=NCCC[C@H](N)C(=O)O	JMJD2A Tudor inh 89.1µM (no result: L3MBTL1 block, BAZ2B block)
Nc1c(-c2nc(-c3cccs3)no2)nnn1-c1ccccc1Cl	none (no result: L3MBTL1 block)
CCc1nn(CC(=O)NCCCN2CCN(C)CC2)c(=O)c2cc3sccc3n12	none (no result: L3MBTL1 block, G9a inh)
CC12CC3CC(C)(C1)CC(C(=O)Nc1nn[nH]n1)(C3)C2	G9a inh 35µM, JMJD2A Tudor inh 20µM, BAZ2B block inconclusive
COc1ccc(/C=N/N2CCN(Cc3ccc(C)cc3)CC2)cc1Br	HP1b chromo inh inconclusive, G9a inh 45µM, JMJD2A Tudor inh 50µM, BAZ2B block 35µM
CCN1CCN(C(c2ccc(F)cc2)c2sc3nc(-c4ccco4)nn3c2O)CC1 (stereo unspecified)	none (no result: L3MBTL1 block)
COc1ccc(-c2cc(C(F)(F)F)nc(SCC(=O)NCC(C)C)n2)cc1OC	none (no result: L3MBTL1 block)
N#CC1=C(N)SC2(CCCCC2)SC1c1ccccc1 (stereo unspecified)	G9a inh 7.9µM, JMJD2A Tudor inh inconclusive
CC(=O)Nc1ccc(S(=O)(=O)Nc2cccc(-c3ccc(N4CCC(C)CC4)nn3)c2)cc1	none (no result: L3MBTL1 block)
CCc1ccc2[nH]c(=O)c(C(c3nnnn3Cc3ccccc3)N3CCOCC3)cc2c1 (stereo unspecified)	none
NC(=O)c1sc2nc3c(c(-c4ccco4)c2c1N)CCCC3	none (no result: L3MBTL1 block)
CCOc1cc(C2C(C(C)=O)=C(O)C(=O)N2CCc2c[nH]c3ccccc23)ccc1O (stereo unspecified)	G9a inh inconclusive
Cc1ccccc1NC(=O)c1sc2nc3c(c(-c4ccco4)c2c1N)CCC3	G9a inh 39.8µM
Clc1ccc(-c2nnc(-c3ccco3)nc2N2CCCCC2)cc1	G9a inh 10µM, JMJD2A Tudor inh 45µM, BAZ2B block 50µM
Cc1ccc(NC(=O)COc2coc(CN3CCc4ccccc4C3)cc2=O)c(C)c1	G9a inh 50µM
Clc1cccc(-c2ccc(C3Nc4cccc5cccc(c45)N3)o2)c1	HP1b chromo inh inconclusive, JMJD2A Tudor inh 40µM (no result: G9a inh, BAZ2B block)
